Reference: PubChem BioAssay
For some assays here: Potency and affinity values are given separately. Calls of active or inactive are those of the source.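 Rule for the calls, unless noted: active = fluorescence ratio normalized to control raised more than 50% in primary screen plus both repeat runs; inactive = the rest.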

Legend:
[1] = tested on: TRPC4 beta (transient receptor potential cation channel C4), mouse; assay: activators of mouse TRPC4 channel, confirmation, cell-based, Fluo4 calcium, HEK293 TRPC4beta/mu-opioid, duplicates, 10 µM (AID 2426); settings: Fluo4 calcium fluorescence, at 10 µM; active compounds read high
[2] = tested on: transient receptor potential cation channel C4 beta (TRPC4), mouse; assay: activators of mouse TRPC4 channel, confirmation, cell-based, second round, Fluo4, HEK293 TRPC4beta/mu-opioid, 1 µM (AID 2461;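 active = primary screen active and over 50% activation in each of two duplicate runs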); settings: Fluo4 calcium fluorescence, at 1 µM; active compounds read high
[3] = tested on: TRPC4 (transient receptor potential cation channel C4 beta), mouse; assay: positive allosteric modulators of mouse TRPC4, confirmation, cell-based, second round, Fluo-4, HEK293 TRPC4beta/mu-opioid, 1 µM (AID 2554;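 active = primary screen hit whose fluorescence ratio, in both repeats, exceeds the weak agonist control mean by 3 SD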); settings: DAMGO EC20, Fluo-4 calcium flux, at 1 µM; active compounds read high
[4] = tested on: TRPC4 beta (transient receptor potential cation channel C4), mouse; assay: positive allosteric modulators of mouse TRPC4, confirmation, cell-based, Fluo-4, HEK293 TRPC4beta/mu-opioid (AID 2555;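 active = primary screen hit whose calcium fluorescence ratio, in both repeats, exceeds the weak agonist control mean by 3 SD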); settings: DAMGO EC20, Fluo-4 calcium flux, at 10 µM; active compounds read high
[5] = target: Short transient receptor potential channel 4 (Mus musculus) (UniProt Q9QUQ5); assay: inhibitors of mouse TRPC4 channel, confirmation, cell-based, Fluo4, HEK293 TRPC4beta/mu-opioid (AID 2636;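 active = calcium signal cut by more than 3 SD below the full-agonist control yet still positive, in both repeats and the earlier primary screen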); settings: DAMGO, Fluo4 calcium flux, at 10 µM; active compounds read high
[6] = target: Short transient receptor potential channel 4 (Mus musculus) (UniProt Q9QUQ5); assay: inhibitors of mouse TRPC4 channel, confirmation, cell-based, second round, Fluo4, HEK293 TRPC4beta/mu-opioid, 1 µM (AID 2637;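 active = calcium signal ratio cut to more than 3 SD under the fully stimulated control mean yet still positive, in both repeats and the primary screen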;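 for inhibition: percent of integrated ratio relative to wells lacking test compound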); settings: Fluo4 calcium flux, DAMGO, at 1 µM; active compounds read high
[7] = target: Short transient receptor potential channel 4 (Mus musculus) (UniProt Q9QUQ5); assay: mouse TRPC4 channel activators, dose response, cell-based, HEK293 TRPC4/mu-opioid, Fluo-4 calcium (AID 434937;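 active = primary screen activator hit with a dose response curve and TRPC4 channel activation at any tested dose; inactive = no activation, no dose response, or not a primary hit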)
[8] = target: Short transient receptor potential channel 4 (Mus musculus) (UniProt Q9QUQ5); assay: TRPC4 positive allosteric modulators, dose response, cell-based, HEK293 TRPC4/mu-opioid, Fluo-4 calcium, EC20 DAMGO (AID 434941;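 active = earlier screen potentiator hit that boosts the TRPC4 ion channel at some dose, with a dose response; inactive = no potentiation, no dose response, or not a prior hit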;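 note: calcium entry triggered by an EC20 dose of DAMGO at the co-expressed mu-opioid receptor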)
[9] = target: Short transient receptor potential channel 6 (Mus musculus) (UniProt Q61143); assay: inhibition of mouse TRPC6 channel, confirmation, selectivity assay for TRPC4 inhibitor project, cell-based, HEK293, membrane potential dye, duplicate (AID 434948;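 active = active in primary screen and both duplicates, each dropping signal beyond three positive-control SD with fluorescence still positive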); settings: HEK293 TRPC6, membrane potential dye fluorescence, at 10 µM, stimulated with maximal-effect acetylcholine; active compounds read high
[10] = target: Short transient receptor potential channel 6 (Mus musculus) (UniProt Q61143); assay: activation of mouse TRPC6 channel, confirmation, selectivity assay for TRPC4 activator project, cell-based, HEK293, membrane potential dye, duplicate (AID 434950;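 active = membrane potential signal rise above negative control mean plus 3 SD in both duplicates, also active in the earlier TRPC4 screen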); settings: HEK293 TRPC6, membrane potential fluorescence, at 10 µM; active compounds read high
[11] = target: Short transient receptor potential channel 6 (Mus musculus) (UniProt Q61143); assay: TRPC6 potentiation by TRPC4 potentiator hits, confirmation, selectivity assay for TRPC4 potentiator project, HEK293 cells, membrane potential dye, duplicate (AID 434952;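 active = compound raising the membrane signal above positive-control mean plus 3 SD in both repeats, and a primary screen hit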); settings: HEK293 TRPC6, membrane potential dye fluorescence, at 10 µM, maximal acetylcholine added after compound; active compounds read high
[12] = target: Short transient receptor potential channel 4 (Mus musculus) (UniProt Q9QUQ5); assay: calcium flux activators in TRPC4/5HT1a cells, counter-screen for TRPC4 activator project, cell-based, second counter screen, HEK293 TRPC4/5HT1a, Fluo-4 (AID 434977;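 active = calcium signal rise above buffer-control mean plus 5 SD in both duplicates, and also a hit in the primary screen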); settings: Fluo-4 calcium flux, at 10 µM; active compounds read high
[13] = calcium flux inhibitors in TRPC4/5HT1a cells, confirmation, counter-screen for TRPC4 inhibitor project, cell-based, second counter screen, HEK293 TRPC4/5HT1a, Fluo-4 (AID 434978;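 active = primary screen active whose calcium signal fell more than 3 SD beyond the full-serotonin control mean in both duplicate plates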;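 for outcome: serotonin given first at submaximal then at maximal dose after compound preincubation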); settings: Fluo-4 calcium flux, at 10 µM, serotonin added to trigger calcium flux; active compounds read high
[14] = tested on: TRPC4 (mouse), co-expressed with 5HT1a in HEK293; assay: calcium flux potentiators in TRPC4/5HT1a cells, confirmation, counter-screen for TRPC4 potentiator project, cell-based, second counter screen, HEK293 TRPC4/5HT1a, Fluo-4 (AID 434979;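 active = signal rise over 3 SD above mean of control wells given weak agonist, in both repeats and first screen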); settings: Fluo-4 calcium flux, at 10 µM, serotonin added at its EC20 dose; active compounds read high
[15] = calcium flux activation in mu-opioid HEK293 cells, confirmation, counter-screen for TRPC4 activator project, cell-based, HEK293 mu-opioid receptor line (AID 449723;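 active = hit in primary screen, with calcium signal over 5 SD above buffer well mean in both duplicates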;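 note: counter screen cells carry the mu-opioid receptor alone and lack TRPC4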); settings: Fluo-4 calcium fluorescence, at 10 µM; active compounds read high
[16] = calcium flux enhancement in mu-opioid HEK293 cells, confirmation, counter-screen for TRPC4 allosteric potentiator project, cell-based, HEK293 mu-opioid receptor line (AID 449724;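 active = calcium signal rise more than 3 SD above the low-dose agonist control mean, in both duplicate plates and the primary screen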); settings: Fluo-4 calcium flux, at 10 µM, compound added before EC20 DAMGO stimulus; active compounds read high

Sequence of Short transient receptor potential channel 4 (Mus musculus) (Q9QUQ5 whole entry, looked up): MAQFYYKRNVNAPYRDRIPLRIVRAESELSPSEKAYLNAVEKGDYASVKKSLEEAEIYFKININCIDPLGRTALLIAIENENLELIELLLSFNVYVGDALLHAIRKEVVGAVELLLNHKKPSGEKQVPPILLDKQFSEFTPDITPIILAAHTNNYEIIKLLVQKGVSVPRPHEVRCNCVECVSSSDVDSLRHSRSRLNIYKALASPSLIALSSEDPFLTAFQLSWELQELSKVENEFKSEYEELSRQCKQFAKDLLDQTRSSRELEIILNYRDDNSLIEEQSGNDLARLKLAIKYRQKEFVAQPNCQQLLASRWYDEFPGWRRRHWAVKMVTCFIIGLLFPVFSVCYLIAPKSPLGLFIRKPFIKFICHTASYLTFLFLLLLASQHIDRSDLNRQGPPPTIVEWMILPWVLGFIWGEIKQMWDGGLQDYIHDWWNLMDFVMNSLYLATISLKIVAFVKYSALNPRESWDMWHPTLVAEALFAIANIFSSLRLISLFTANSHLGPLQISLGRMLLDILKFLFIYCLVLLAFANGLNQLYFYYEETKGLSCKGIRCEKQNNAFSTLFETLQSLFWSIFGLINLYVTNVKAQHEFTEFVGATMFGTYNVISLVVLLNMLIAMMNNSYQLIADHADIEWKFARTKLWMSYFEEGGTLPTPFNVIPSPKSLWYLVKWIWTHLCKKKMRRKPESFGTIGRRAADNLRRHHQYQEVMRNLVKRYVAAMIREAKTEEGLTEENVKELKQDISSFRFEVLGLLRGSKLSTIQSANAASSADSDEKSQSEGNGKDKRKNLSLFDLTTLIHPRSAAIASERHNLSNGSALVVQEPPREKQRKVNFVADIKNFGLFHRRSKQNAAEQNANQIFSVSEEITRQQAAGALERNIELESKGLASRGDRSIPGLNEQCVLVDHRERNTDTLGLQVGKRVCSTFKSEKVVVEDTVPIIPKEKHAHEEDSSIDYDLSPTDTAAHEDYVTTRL
Sequence of Short transient receptor potential channel 6 (Mus musculus) (Q61143 whole entry, looked up): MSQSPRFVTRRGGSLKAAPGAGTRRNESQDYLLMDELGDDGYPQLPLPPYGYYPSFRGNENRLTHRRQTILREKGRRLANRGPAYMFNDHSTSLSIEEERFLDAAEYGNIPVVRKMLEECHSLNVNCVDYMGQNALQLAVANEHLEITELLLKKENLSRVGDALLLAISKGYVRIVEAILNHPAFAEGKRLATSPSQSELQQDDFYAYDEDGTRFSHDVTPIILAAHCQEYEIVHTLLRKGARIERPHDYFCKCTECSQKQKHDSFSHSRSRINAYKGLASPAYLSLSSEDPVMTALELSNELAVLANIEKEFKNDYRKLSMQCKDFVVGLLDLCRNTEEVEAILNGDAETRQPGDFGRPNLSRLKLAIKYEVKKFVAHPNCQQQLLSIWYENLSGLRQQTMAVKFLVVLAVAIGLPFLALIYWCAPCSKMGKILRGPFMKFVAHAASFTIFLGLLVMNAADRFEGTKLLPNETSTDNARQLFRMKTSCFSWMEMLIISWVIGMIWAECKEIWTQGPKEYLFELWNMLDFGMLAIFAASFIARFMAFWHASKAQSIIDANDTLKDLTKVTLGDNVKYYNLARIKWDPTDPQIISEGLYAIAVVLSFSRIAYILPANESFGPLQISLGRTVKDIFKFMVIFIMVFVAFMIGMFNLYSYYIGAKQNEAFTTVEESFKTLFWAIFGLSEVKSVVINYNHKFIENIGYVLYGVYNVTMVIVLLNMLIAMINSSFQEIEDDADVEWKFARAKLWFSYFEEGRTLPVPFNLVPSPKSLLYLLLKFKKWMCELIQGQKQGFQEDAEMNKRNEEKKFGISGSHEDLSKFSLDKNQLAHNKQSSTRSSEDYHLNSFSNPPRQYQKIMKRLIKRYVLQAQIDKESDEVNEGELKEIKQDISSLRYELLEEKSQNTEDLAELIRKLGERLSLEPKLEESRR

Row | Compound | outcome [1] | outcome [2] | outcome [3] | outcome [4] | inhibition [5] | inhibition [6] | outcome [7] | outcome [8] | outcome [9] | outcome [10] | outcome [11] | outcome [12] | inhibition [13] | outcome [14] | outcome [15] | outcome [16] | outcome [13] | outcome [6] | inhibition [9] | outcome [5]
1 | Cc1cc(N2CCCCC2)nc2ccccc12 | inactive | inactive | inactive | inactive | 83% (active) | 40% (active) | inactive | inactive | inactive | inactive | inactive | inactive | 28.5% (active) | inactive | inactive | inactive |  |  |  | 
2 | O=C(CN1CCN(Cc2ccccc2Cl)CC1)N=Nc1c(O)[nH]c2ccccc12 | inactive | inactive | inactive | inactive | 90% (active) | 50% (active) | inactive | inactive | inactive | inactive | inactive | inactive |  | inactive | inactive | inactive | inactive |  |  | 
3 | CC1CCN(CCOCCOc2ccccc2-c2ccccc2)CC1 | inactive | inactive | inactive | inactive | 101% (active) | 57% (active) | inactive | inactive | inactive | inactive | inactive | inactive | 28.2% (active) | inactive | inactive | inactive |  |  |  | 
4 | C=CCc1ccccc1OCC(O)CN1CCN(c2ccccc2OC)CC1 (centres undefined) | inactive | inactive | inactive | inactive | 68% (active) |  | inactive | inactive | inactive | inactive | inactive | inactive | 13.1% (active) | inactive | inactive | inactive |  | inactive |  | 
5 | Cc1onc(-c2c(F)cccc2Cl)c1C(=O)N(C)CC(=O)Nc1cccc(F)c1 | inactive | inactive | inactive | inactive | 84% (active) |  | inactive | inactive | inactive | inactive | inactive | inactive |  | inactive | inactive | inactive | inactive | inactive |  | 
6 | O=C(Nc1ccc(F)cc1)N1CCN2C(=O)c3ccccc3C12c1ccccc1 (centres undefined) | inactive | inactive | inactive | inactive | 68% (active) |  | inactive | inactive | inactive | inactive | inactive | inactive |  | inactive | inactive | inactive | inactive | inactive |  | 
7 | COc1ccc2nc(C)cc(NCc3ccc(F)cc3)c2c1 | inactive | inactive | inactive | inactive | 84% (active) |  | inactive | inactive |  | inactive | inactive | inactive |  | inactive | inactive | inactive | inactive | inactive | 56% (active) | 
8 | CC(=O)N1CCN(c2ccccc2NC(=O)c2ccc3ccccc3c2)CC1 | inactive | inactive | inactive | inactive | 85% (active) | 74% (active) | inactive | inactive | inactive | inactive | inactive | inactive | 36.5% (active) | inactive | inactive | inactive |  |  |  | 
9 | CC(=O)c1ccc2c(c1)N(C)c1ccccc1S2 | inactive | inactive | inactive | inactive | 84% (active) |  | inactive | inactive | inactive | inactive | inactive | inactive | 36.8% (active) | inactive | inactive | inactive |  | inactive |  | 
10 | Clc1ccc(CN2C3=NCCN3c3ccccc32)cc1Cl | inactive | inactive | inactive | inactive |  | 65% (active) | inactive | inactive | inactive | inactive | inactive | inactive | 20.3% (active) | inactive | inactive | inactive |  |  |  | inactive
11 | O=C(CN1CCCCC1)N=Nc1c(O)[nH]c2ccccc12 | inactive | inactive | inactive | inactive | 80% (active) |  | inactive | inactive | inactive | inactive | inactive | inactive | 33.5% (active) | inactive | inactive | inactive |  | inactive |  | 
12 | CCC(=O)N1CCc2cc(S(=O)(=O)NCCN3CCCCC3CC)ccc21 (centres undefined) | inactive | inactive | inactive | inactive | 94% (active) | 59% (active) | inactive | inactive | inactive | inactive | inactive | inactive | 17.9% (active) | inactive | inactive | inactive |  |  |  | 
13 | Cc1c(CCOC(=O)c2ccc([N+](=O)[O-])cc2)sc[n+]1CC(=O)c1ccccc1 | inactive | inactive | inactive | inactive | 92% (active) |  | inactive | inactive | inactive | inactive | inactive | inactive | 42.9% (active) | inactive | inactive | inactive |  | inactive |  | 
14 | Cc1ccccc1Cn1c(=N)n(CC(O)c2ccco2)c2ccccc21 (centres undefined) | inactive | inactive | inactive | inactive | 89% (active) | 58% (active) | inactive | inactive | inactive | inactive | inactive | inactive | 33.6% (active) | inactive | inactive | inactive |  |  |  | 
